Reference: PubChem BioAssay AID1491 (National Center for Advancing Translational Sciences (NCATS), 2009)
Records with an inconclusive call do not appear. Activity calls are given as the source filed them. Calls come from the whole dose curve; as a rule, active = well fitted inhibition curve with a large enough effect in the main read-out, with a control signal flat; inconclusive = small, poorly fitted or top-dose-only effect, or a change in a side signal; inactive = flat fitted curve, though single readings scatter.

biological target: Neuropeptide S receptor (Homo sapiens) (UniProt Q6W5P4); assay: Confirmation Concentration-Response Assay for Antagonists of the Neuropeptide S Receptor: cAMP Signal Transduction; settings: CHO-NPSR cells, cAMP TR-FRET, antagonist mode; series mostly up to 22.3 µM
Outline: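 LANCE TR-FRET cAMP read-out: 665/620 nm emission ratio, with the 620 nm donor channel also reported, after 2 h RT detection. Stably transfected CHO-NPSR cells got compound titrations and 100 nM NPS in stimulation reagent for 60 min at 37C. IC50 came from Hill fits.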
Potency is the fitted concentration of half-maximal effect.

Chain of Neuropeptide S receptor (Homo sapiens) (Q6W5P4 whole entry, looked up): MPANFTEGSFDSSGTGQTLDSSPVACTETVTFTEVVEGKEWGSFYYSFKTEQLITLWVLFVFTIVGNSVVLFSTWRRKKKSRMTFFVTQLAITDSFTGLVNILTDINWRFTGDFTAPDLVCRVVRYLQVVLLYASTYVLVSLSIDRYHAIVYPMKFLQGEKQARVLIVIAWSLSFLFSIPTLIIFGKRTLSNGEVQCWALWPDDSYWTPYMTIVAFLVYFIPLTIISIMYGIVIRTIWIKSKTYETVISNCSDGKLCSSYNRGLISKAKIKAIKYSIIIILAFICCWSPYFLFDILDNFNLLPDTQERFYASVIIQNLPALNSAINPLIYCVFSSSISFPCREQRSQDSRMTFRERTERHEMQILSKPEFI

Potency, inactive:
CN(C)c1nc(=Nc2cccc(Cl)c2)ss1, Cc1cc(N/N=C/c2ccccc2[N+](=O)[O-])nc(-n2nc(C)cc2C)n1, COc1ccc(/C=N/n2cncn2)cc1Cn1cc([N+](=O)[O-])cn1, O=C(NCCCN1CCOCC1)c1cc2c(=O)[nH]c3ccccc3c2s1, COc1ccccc1-c1nnc(SC2CCc3ccccc3NC2=O)s1 (configuration not stated), Oc1ccc(N=Nc2nccs2)c(O)c1, CN(Cc1cc(=O)[nH]c2ccccc12)C(=O)c1ccccc1, C=CCNC(=O)/C(C#N)=C/c1cn(-c2ccccc2)nc1-c1ccc(OC)c([N+](=O)[O-])c1, COc1ccc(CCNC(=O)CC(c2ccccc2)c2cccc(C)c2O)cc1OC (configuration not stated), Cc1cccc(-c2nnc(SCc3cc(=O)[nH]c4ccccc34)n2C)c1, Cc1cc(C)n(-c2nc(NC(C)C)nc(NC(C)C)n2)n1, O=C(O)C1CCN(c2nc(-c3ccccc3)nc3c2oc2ccccc23)CC1, Cc1ccc(-n2ncc3c(NCc4ccc5c(c4)OCO5)ncnc32)c(C)c1

Potency, active:
N=c1c2c(ncn1-c1ccccc1)Oc1ccc3ccccc3c1C2c1ccc2c(c1)CCO2 (configuration not stated) 1.12 µM, Cc1cc(C)n(-c2nc(Nc3ccccc3C(F)(F)F)nc(-n3nc(C)cc3C)n2)n1 11.2 µM, CC(=O)c1sc(N/N=C\c2ccccc2O)nc1C 7.08 µM, CCOC(=O)CCCC(=O)Nc1ncnc2c1C(c1ccccc1)c1c(ccc3ccccc13)O2 (configuration not stated) 2 µM
